Test results from PubChem BioAssay AID1209 (Sanford-Burnham Center for Chemical Genomics, 2008).
Screen size: about 190,000 compounds; about 810 (0.43%) were called active. The sample holds actives, similar compounds and a random draw of the others, so the mix is not that of the screen. Cut-off read from the data, not from the text of the source: active = inhibition above about 50%; inactive = the rest.

What follows are compounds tested against Mannose-6-phosphate isomerase (Homo sapiens) (UniProt P34949) (assay: inhibitors of human PMI, primary screen, biochemical, fluorescence intensity, coupled assay (AID 1209;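 note: plate controls were DMSO vehicle for no effect and wells lacking substrate for full effect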)). Details: purified PMI enzyme, at 20 µM, stronger effect = higher value.
Chain of Mannose-6-phosphate isomerase (Homo sapiens) (P34949 whole entry, looked up): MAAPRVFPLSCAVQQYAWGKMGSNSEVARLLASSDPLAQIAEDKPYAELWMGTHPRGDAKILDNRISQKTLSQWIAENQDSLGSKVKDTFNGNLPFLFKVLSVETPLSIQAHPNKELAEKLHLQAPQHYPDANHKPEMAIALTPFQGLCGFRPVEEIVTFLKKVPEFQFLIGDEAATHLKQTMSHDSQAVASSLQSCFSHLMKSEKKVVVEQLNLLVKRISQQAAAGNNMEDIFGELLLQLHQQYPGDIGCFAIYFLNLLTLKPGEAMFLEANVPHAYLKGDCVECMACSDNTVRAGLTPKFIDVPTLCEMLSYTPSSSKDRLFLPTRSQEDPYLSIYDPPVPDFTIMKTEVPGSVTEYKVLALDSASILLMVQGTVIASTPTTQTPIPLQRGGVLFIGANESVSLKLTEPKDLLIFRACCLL
For `O=C(N/N=C/c1c[nH]c2ccccc12)c1sc2ccccc2c1Cl`, the inhibition was 17.1% (inactive). For `COc1nc(/C(N)=N/O)nc(N2CCCCC2)n1`, the inhibition was 66.9% (active). In the case of `CCOc1cc(Cl)c(NC(C)=O)cc1OCC`, the inhibition is reported as -3% (inactive). In the case of `C=CCn1c(SCc2c(F)cccc2Cl)nnc1-c1ccco1`, the inhibition is reported as -6.5% (inactive). In the case of `O=C(CSc1nc2cc([N+](=O)[O-])ccc2n1-c1ccccc1)NCc1ccc2c(c1)OCO2`, the inhibition is reported as 23.9% (inactive). In the case of `Cc1nnc(N/N=C/c2ccc(-c3ccccc3F)o2)n1N`, the inhibition is reported as -38.4% (inactive). With `CSc1ccc(/C=C/C(=O)c2ccc(NC(=O)Cc3ccccc3)cc2)cc1` the inhibition was 15.3% (inactive). In the case of `COc1cc2c(cc1OC)C(=S)NC1(CCCC1)C2`, the inhibition is reported as -19.1% (inactive). In the case of `COc1cc(-c2cc(=O)c3ccccc3o2)ccc1O`, the inhibition is reported as 5.9% (inactive). With `O=C(O)C1CCCCC1C(=O)NCc1ccc(F)cc1` (stereo not drawn) the inhibition was 13.1% (inactive). For `CC(=O)Nc1ccc(C)c([N+](=O)[O-])c1`, the inhibition was -6.2% (inactive). With `CC(C)=CC(=O)OCC(=O)Nc1ccc(Cl)cn1` the inhibition was 7% (inactive). With `Cc1cccc(C2(c3cccc(C)c3)CC2C(=O)NCC2CCCO2)c1` (stereo not drawn) the inhibition was -4.2% (inactive). In the case of `Nc1nc2c(s1)CCc1c-2cnn1-c1ccccc1`, the inhibition is reported as 86.9% (active). `CCOC(=O)CNC(=S)n1ncnc1N` was tested, and the inhibition was -9.1% (inactive). `Fc1ccc(-c2cc(C(F)(F)F)n3ncnc3n2)cc1` was tested, and the inhibition was -18.4% (inactive). In the case of `FC(F)Oc1cccc(NC(=S)N2CCN(c3ccccn3)CC2)c1`, the inhibition is reported as 65.6% (active). With `COCC(=O)Nc1nc2ccc(C)cc2s1` the inhibition was 4.3% (inactive). `COC(=O)Cc1cc(=O)n(-c2ccccc2)[nH]1` was tested, and the inhibition was 11% (inactive). For `Cc1nc2[nH]c(=S)n(C)c(=O)c2nc1C`, the inhibition was -17.3% (inactive). `CNC(=S)Nc1ccc(OC)c(OC)c1` was tested, and the inhibition was 7.4% (inactive). `O=C(Nc1ccccc1Cl)N1CCN(C/C=C/c2ccccc2)CC1` was tested, and the inhibition was -2% (inactive). In the case of `Cc1cc([N+](=O)[O-])cnc1Sc1nccn1C`, the inhibition is reported as -29.4% (inactive). For `C=CCN=c1scc(C)n1/N=C/c1ccc(O)c(O)c1`, the inhibition was 49.2% (inactive). For `C/C(CC(=O)N1CCN(C=O)CC1)=N\NC(=O)c1ccc(Cl)cc1`, the inhibition was -0.6% (inactive). `Cc1c(N=CC=Nc2c(C)n(C)n(-c3ccccc3)c2=O)c(=O)n(-c2ccccc2)n1C` was tested, and the inhibition was -0.3% (inactive). `O=C(/C=C/Sc1ccccc1)c1ccc(Cl)cc1` was tested, and the inhibition was -10% (inactive). With `COc1ccc(N(C)C(=S)Nc2ccc3nc(C)c(C)nc3c2)cc1` the inhibition was 53.7% (active). In the case of `Cc1ccc(N=Cc2ccc(O)cc2O)cc1F`, the inhibition is reported as 9.4% (inactive). With `OCc1c(Cl)nc2ccccn12` the inhibition was -8.7% (inactive). With `c1cc2c3c(cccc3c1)C(N1CCCCC1)=N2` the inhibition was 33.9% (inactive). For `O=[N+]([O-])c1nn(-c2ccccc2)n(O)c1=NCCc1ccccc1`, the inhibition was -5.6% (inactive). With `COc1ccc(NC(=S)NNC(=O)c2nnn(-c3ccccc3)c2C)cc1` the inhibition was -2% (inactive). For `CCC(OC(=O)c1cccs1)C(=O)NC1CCCCC1` (stereo not drawn), the inhibition was 3.4% (inactive). With `CC(C)Oc1ccc(OCCn2c(=S)[nH]c3c(N)ncnc32)cc1` the inhibition was 54.9% (active). With `O=C(COC(=O)/C=C/c1ccc([N+](=O)[O-])cc1)NC(c1ccccc1)c1ccccc1` the inhibition was 13% (inactive). For `COC(=O)c1ccc(COC(=O)C23CC4CC(CC(O)(C4)C2)C3)o1`, the inhibition was 1.1% (inactive). With `NC(CO)C(=O)NNCc1ccc(O)c(O)c1O` (stereo not drawn) the inhibition was 78% (active). In the case of `COc1ccc(-c2nc(SC)n(C)c(=O)c2C#N)cc1OC`, the inhibition is reported as 13.4% (inactive). With `COc1ccc(O)c(/C=N/c2sc(C)c(C)c2C#N)c1` the inhibition was 53.8% (active). In the case of `CC(C)(O)C1Cc2cc(/C=C/C(=O)O)c(O)cc2O1` (stereo not drawn), the inhibition is reported as 94.4% (active). For `C/C(CC(=O)N1CCN(C=O)CC1)=N\NC(=O)c1cc2ccccc2cc1O`, the inhibition was 84.9% (active). For `Cc1ccc(C(=O)c2c(C)oc3c2C(=O)C(=O)c2ccccc2-3)cc1`, the inhibition was 73.3% (active). For `CS(=O)(=O)N1CCN=C1SCc1ccc([N+](=O)[O-])cc1`, the inhibition was -2.2% (inactive). For `NC1=NC(=Nc2ccc(Br)cc2)c2ccccc21`, the inhibition was -7.2% (inactive). With `COC(=O)[C@@]1(Cc2ccc(OC)cc2)[C@H]2c3cc(C(=O)N4CCCC4)n(Cc4ccc(C)o4)c3C[C@H]2CN1C(=O)c1ccccc1` the inhibition was 9.2% (inactive). For `COc1ccc2ccccc2c1C1CC(=O)N2CN(C3CCCCC3)CSC2=C1C#N` (stereo not drawn), the inhibition was 25.9% (inactive). `Cc1cccc(-n2nnnc2SCC(=O)c2cc(C)n(Cc3ccco3)c2C)c1` was tested, and the inhibition was -2.6% (inactive). With `NS(=O)(=O)c1ccc(NCc2c(F)cccc2Cl)cc1` the inhibition was -1.9% (inactive). `NCCCNC(=O)c1ccc(/C=N/O)nc1` was tested, and the inhibition was 0.9% (inactive). `O=C(CCc1ccccc1)Nc1ccc(N2CCOCC2)c(Cl)c1` was tested, and the inhibition was 11.3% (inactive). `Cc1nc(SCC(=O)c2ccc(F)cc2)n[nH]1` was tested, and the inhibition was -6.3% (inactive). In the case of `C=CCn1c(COc2ccc3c(c2)CCCC3)nnc1SCC(=O)Nc1cccc(SC)c1`, the inhibition is reported as 15% (inactive). In the case of `COc1ccc(OC)c(C(C)NC(=O)c2ccco2)c1` (stereo not drawn), the inhibition is reported as 7% (inactive). `Cc1cccc(NCc2ccc(O)c3ncccc23)c1` was tested, and the inhibition was 42.5% (inactive). In the case of `CC1=CC(C)(C)Nc2ccc(OC(=O)CN3C(=O)CCC3=O)cc21`, the inhibition is reported as 22% (inactive). For `O=C(c1cc(-c2ccco2)on1)N1CCN(c2ccccc2)CC1`, the inhibition was 53.5% (active). `CCC(C)c1ccc(O)c(N)c1` (stereo not drawn) was tested, and the inhibition was 26.6% (inactive). In the case of `Cc1nc2sc(C(c3cccs3)N3CCN(c4ccccc4)CC3)c(O)n2n1` (stereo not drawn), the inhibition is reported as 4.2% (inactive). For `O=C(CCN1CCCCCC1)Nc1ccc(F)c(F)c1`, the inhibition was -7.5% (inactive). For `N/C(COc1ncn(-c2ccccc2)n1)=N\S(=O)(=O)c1ccc(Cl)cc1Cl`, the inhibition was 9.1% (inactive). `O=C(Cc1csc(N2CCOCC2)n1)N/N=C/c1ccc(Cl)cc1Cl` was tested, and the inhibition was 4.7% (inactive). In the case of `CCOC(=O)Cc1csc(NC(=O)NC2(C(F)(F)F)Oc3ccccc3O2)n1`, the inhibition is reported as 22.4% (inactive). For `CN(C)C(=O)COc1ccc(Br)cc1`, the inhibition was 8.1% (inactive). For `Cc1sc(NC(=S)Nc2ccc(F)cc2)c(C(N)=O)c1C`, the inhibition was 51.8% (active). With `CNCc1ccccc1Sc1cccc(O)c1` the inhibition was -7% (inactive). With `COc1ccc(NS(=O)(=O)c2ccc(N3CCOCC3)c(NC(=O)C(C)C)c2)cc1` the inhibition was -20% (inactive). In the case of `COC(=O)CN(c1ccc(Cl)cc1C)S(C)(=O)=O`, the inhibition is reported as 1.2% (inactive). `COc1ccccc1C1C(C(C)=O)=C(O)C(=O)N1CCc1ccccc1` (stereo not drawn) was tested, and the inhibition was 4.1% (inactive). In the case of `CC1(C)C/C(=N\O)c2cc3c(nc2C1)CCCC3`, the inhibition is reported as -3% (inactive). `O=C(NCC(c1ccco1)N1CCN(c2ccccc2F)CC1)OCc1ccccc1` (stereo not drawn) was tested, and the inhibition was 18% (inactive). For `COc1ccc(C2(c3ccc(OC(C)=O)cc3OC(C)=O)CC(c3ccccc3)NC(=S)N2)cc1` (stereo not drawn), the inhibition was 63.8% (active). In the case of `COc1ccc(NS(=O)(=O)c2ccc(N3CCOCC3)c(NC(=O)c3ccccc3Cl)c2)cc1`, the inhibition is reported as -2.5% (inactive). In the case of `Cc1cc2cc(C=O)c(Cl)nc2cc1C`, the inhibition is reported as 61.2% (active). For `O=C(C1CCN(S(=O)(=O)c2cccc3nsnc23)CC1)N1CCn2c1nc1ccccc12`, the inhibition was 8.5% (inactive). `CCOC(=O)c1c(C)oc2ccc(O)cc12` was tested, and the inhibition was 8.3% (inactive). `CCOc1cc(CNc2ncn[nH]2)ccc1OCC(=O)NC(C)(C)C` was tested, and the inhibition was 7% (inactive). For `COc1ccc(N=Cc2c(O)ccc3ccccc23)cc1`, the inhibition was 37% (inactive). `Cc1sc(NC(=O)c2cc(-c3ccccc3)nc3ccccc23)c(C(N)=O)c1C` was tested, and the inhibition was 17% (inactive). With `O=C(Cc1csc(NC(=O)c2ccccc2)n1)NO` the inhibition was 67.6% (active). With `O=C1CCC([N+](=O)[O-])C(c2cccc3ccccc23)N1` (stereo not drawn) the inhibition was 101% (active). For `COc1cc(C)c(NC(c2ccccc2)c2ccccc2)cc1OC`, the inhibition was 16.1% (inactive). With `O=C(Nc1cc(S(=O)(=O)N2CCOCC2)ccc1N1CCCC1)c1ccc2c(c1)S(=O)(=O)c1ccccc1C2=O` the inhibition was 61% (active). For `CCc1ccc(NC(=O)c2cc(C)on2)cc1`, the inhibition was 6.1% (inactive). In the case of `CC(NC(=O)NC12CC3CC(CC(C3)C1)C2)c1ccc2c(c1)OCO2` (stereo not drawn), the inhibition is reported as -7.3% (inactive). In the case of `Cn1c(=O)c2c(nc(NC3CCCCC3)n2CC(=O)C23CC4CC(CC(C4)C2)C3)n(C)c1=O`, the inhibition is reported as 1.2% (inactive). In the case of `Cc1ccc(-c2nnc3n2N=C(c2ccc(Br)cc2)CS3)cc1`, the inhibition is reported as -12.4% (inactive). For `COc1cc(/C=N/Nc2nc(N3CCCC3)nc(N3CCCC3)n2)ccc1O`, the inhibition was 7.9% (inactive). In the case of `COc1ccc(N2CCC(CNC(=O)Nc3cccc(OC)c3)C2)cc1` (stereo not drawn), the inhibition is reported as 70% (active). `COc1ccc(N2C(=O)CC(Sc3ncn[nH]3)C2=O)c(OC)c1` (stereo not drawn) was tested, and the inhibition was 73.4% (active). In the case of `CC(C)(C)NC(=O)COc1ccc(CNc2ncn[nH]2)cc1`, the inhibition is reported as 6.1% (inactive). With `CCS(=O)(=O)N1CCC(C(=O)NCc2cccnc2)CC1` the inhibition was 4.6% (inactive). `Fc1cccc(Cl)c1CNc1ccc(N2CCCC2)cc1` was tested, and the inhibition was 87.2% (active). In the case of `CN=c1scc(-c2ccccc2F)n1/N=C/c1ccc[nH]1`, the inhibition is reported as -16.2% (inactive). In the case of `CC1=C(C(=O)Nc2ccccn2)C(c2ccccc2Cl)NC(=S)N1` (stereo not drawn), the inhibition is reported as -6.6% (inactive). With `CN1CCc2cc3c(c4c2[C@H]1[C@H](O)c1ccccc1-4)OCO3` the inhibition was 15.6% (inactive). `CC[n+]1ccc(C)c2cc(P(=O)(c3ccccc3)c3ccccc3)ccc21` was tested, and the inhibition was -16% (inactive). For `CCO[C@H]1OC(C(=O)N2CCN(Cc3ccc4c(c3)OCO4)CC2)=C[C@@H](c2ccccc2)[C@@H]1CCCO`, the inhibition was 7.5% (inactive).
